# In the library only some 6% were active in any assay of this set; here they are far more common.
# D1 agonist = Allosteric Agonists of the Human D1 Dopamine Receptor: qHTS; activation, % at 2 µM; hit rate 1% among 360,000; HEK293 T-REx D1 cells, calcium flux, agonist mode; D(1A) dopamine receptor (Homo sapiens), P21728; AID 504660, 2011; in the data active = activation above about 30%; note: 0% is about no effect
#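 Inducible HEK293 T-REx D1 cells, force-coupled to calcium signalling, were plated at 4000 cells/well with tetracycline and held overnight at 30 C. After no-wash calcium dye loading, compound-evoked calcium rise over 180 s flagged agonists.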
# DRD3 agonist = qHTS of D3 Dopamine Receptor Agonist: qHTS. D(3) dopamine receptor (Homo sapiens), P35462. D3R DiscoveRx beta-arrestin cells, luminescence, 90 min. max activation, %. hit rate 0.58% among 410,000. AID 652048, 2013; in the data active = max activation above about 30%; note: 0% is about no effect
# Target sequence (P35462 whole entry, looked up): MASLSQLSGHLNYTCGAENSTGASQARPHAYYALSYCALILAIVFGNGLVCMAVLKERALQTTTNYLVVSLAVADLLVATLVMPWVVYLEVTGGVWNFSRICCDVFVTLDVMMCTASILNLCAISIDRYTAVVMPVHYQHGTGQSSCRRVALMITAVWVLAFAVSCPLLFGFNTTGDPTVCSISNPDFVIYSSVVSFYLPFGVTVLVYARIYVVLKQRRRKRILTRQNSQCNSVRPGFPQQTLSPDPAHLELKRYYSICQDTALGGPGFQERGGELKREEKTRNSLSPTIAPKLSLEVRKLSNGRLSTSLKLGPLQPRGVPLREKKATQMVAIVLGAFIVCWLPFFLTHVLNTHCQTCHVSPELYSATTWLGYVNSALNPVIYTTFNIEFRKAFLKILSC
#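 Agonist mode: compounds and dopamine controls were applied to plated cells for 90 min at 37 degrees C after an overnight attachment at 1500 cells/well. Luminescent read-out followed 30 - 60 minutes at room temperature with DiscoveRx detection reagent.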
# D1 potentiator = Potentiators of Human D1 Dopamine Receptor: qHTS | D(1A) dopamine receptor (Homo sapiens), P21728 | hit rate 0.036% among 360,000 | potentiation, % at 10 µM | HEK293 TREx D1 cells, calcium flux, dopamine EC20 potentiation; in the data active = potentiation above about 30%; note: 0% is about no effect
# DRD3 antagonist = qHTS of D3 Dopamine Receptor Antagonist: qHTS | D(3) dopamine receptor (Homo sapiens), P35462 | D3R cells, DiscoveRx beta-arrestin luminescence, antagonist mode; hits give low values | max response, negative = inhibition, % | hit rate 2.5% among 360,000 | AID 652054, 2013; in the data active = max response below about -50%; inconclusive = no clear call, values can overlap the other calls; note: % is set by controls: 0 for no effect and ±100 for the full control effect
#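 Cells expressing the human receptor were seeded at 1500 cells/well, incubated overnight at 37 degrees C in 5% CO2, then exposed to library compounds with dopamine controls for 90 minutes at 37 degrees C before luminescent detection.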
# D1 antagonist = Antagonist of Human D 1 Dopamine Receptor: qHTS. D(1A) dopamine receptor (Homo sapiens), P21728. HEK293 TREx D1 cells, calcium flux, dopamine EC80; hits give low values. activity change, negative = inhibition, % at 10 µM. hit rate 3.2% among 360,000. AID 504652, 2011; in the data active = activity change below about -30%; note: % is set by controls: 0 for no effect and ±100 for the full control effect
#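 Tetracycline-induced HEK293 T-REx cells with force-coupled D1 receptor were loaded with a no-wash calcium dye. Compound was added after a 10 s baseline and read kinetically for 180 s; EC80 dopamine was then added and calcium flux followed another 180 s.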
# An asterisk follows results filed as active; ? = inconclusive; / = no result given; ! = not active in a repeat.
SMILES,D1 agonist,DRD3 agonist,D1 potentiator,DRD3 antagonist,D1 antagonist
Cc1ccc(/C=C(\C#N)C(=O)Nc2c(C)cccc2C)s1,4,-10,9,-80*,-12
CN1CCC(N(C)S(=O)(=O)c2ccc(NC(=O)c3ccc(S(=O)(=O)N(C)C)cc3)cc2)CC1,/,-12,/,5,/
CS(=O)(=O)N1N=C(c2ccc(Br)cc2)CC1c1cccs1 (centres undefined),1,-5,0,0,-25
CCCCCCSc1ccc(-c2nc3ccc(C)cn3c2NCc2ccccc2)cc1,0,15,-10,7,-36*
COc1cc(CN(C(=O)c2oc3ccccc3c2C)C2CCS(=O)(=O)C2)cc(OC)c1OC (centres undefined),7,6,1,/,-5
S=c1[nH]nc(-c2ccco2)n1/N=C/c1cccc(Cl)c1Cl,1,3,-9,1,-8
CN(C)CCC(=O)C(Cc1ccccc1)c1ccccc1 (centres undefined),/,-13,/,-112*,/
CCN(C(=O)c1nn(-c2ccc(OC)c(Cl)c2)c(=O)c2c1c1ccccc1n2C)c1cc(OC)ccc1OC,1,-1,3,/,-4
C=C(C)Cn1c(SCC(=O)c2ccccc2)nc2sc3c(c2c1=O)CCCC3,1,1,-2,/,-1
COc1cc(C2=Nc3ccc(Br)cc3C(c3ccccc3)N2CC(=O)NN)cc(OC)c1OC (centres undefined),2,-14,-3,-51*,-18
COc1ccccc1CNC(=O)CSc1ncc(S(=O)(=O)c2ccc(C)c(Cl)c2)c(=O)[nH]1,1,-18,-3,/,-13
S=C(NCC1CCCO1)N1CCN(c2nc(-c3ccc(Cl)cc3)cs2)CC1 (centres undefined),1,1,-1,-18,-30*
CCc1ccc(Cn2c(CNS(=O)(=O)c3ccc([N+](=O)[O-])cc3)nc3cccnc32)cc1,5,7,-4,/,-2
COc1ccc(-n2c(COc3cccc4ccccc34)nnc2SCC(=O)NCc2ccco2)cc1,10,-5,-10,0,-34*
Cc1ccc(Sc2nc(-c3ccccc3)nnc2C(F)(F)F)cc1,3,-5,2,-70*,-2
CC(C)c1ccc(Nc2nc(N3CCOCC3)nc(N3CCOCC3)n2)cc1,/,-10,/,-74*,/
CCN(C(=O)c1cn(CC)c(=O)c2cc(OC)c(OC)cc12)c1ccc(C)c(C)c1,3,-8,0,/,-11
CCOc1ccc(Sc2cc(C(=O)NC(C)c3ccccc3)c3ccccc3n2)cc1 (centres undefined),-3,8,-3,/,-30*
CC(C)NC(=O)[C@H](CSCc1ccccc1)N1Cc2ccccc2C1=O,0,0,1,21,27
COc1cc(CN2CCc3ccc(NC(=O)CCc4ccccc4OC)cc3C2)ccc1O,10,-14,-8,-62*,-10
CCN1CCN(c2ccc(NC(=O)c3cccc(OCc4ccccc4)c3)cc2)CC1,39*,-6,-2,?,-1
CCCc1c(NC(=O)Nc2ccc(F)cc2)cnn1-c1ccccc1,14,-17,-4,0,-46*
COc1ccccc1NC(=O)N1CCN(c2nnc(C)c3c(C)n(-c4ccccc4)nc23)CC1,4,-16,-2,/,-2
Cc1csc(C2=C(O)CN(CCc3ccccc3)C2=N)n1,0,-26,-10,-5,-40*
CC1CN(C(=O)c2ccc(NS(=O)(=O)c3cccc(Cl)c3)cc2)CC(C)O1 (centres undefined),3,-6,-3,-18,13
OC1(c2ccc3c(c2)OCO3)CCN(Cc2ccc(F)cc2)CC1,5,-14,-10,-99*,-16
C=CCc1ccc(OCCCCN2CC(C)CC(C)C2)c(OC)c1 (centres undefined),7,-23,-14,-105*,3
COc1ccccc1CNC(=O)CCC(=O)N1CC2CCCN2c2ccccc21 (centres undefined),4,-6,-2,/,-1

# Compound activity from PubChem BioAssay.
